Counter-ions that a name gives are not always drawn. ± gives the standard deviation of the averaged measurements. Among all 1,000 compounds or so, about 15 (2%) showed an effect of 50% or more. The sample holds strong results, similar compounds and a random draw of the others, so the mix is not that of the screen.

This test relates to HFF. Kind of test: uninfected host cell viability relative to vehicle control; higher = less host cell toxicity. The note with it: 5 µM; 72 h; oxygen 21 %.
As to `CCN(CC)c1ccc(/C=N/NC(=O)c2ccc(O)cc2)cc1`, the “uninfected host cell viability” value amounted to 86.7 ± 5.1%.

For `CCCCCCCCCCCCCCCCn1cc[n+](Cc2ccccc2)c1C`, the “uninfected host cell viability” value was 32 ± 6.6%.

With `CNc1cc(OC)c(C(=O)NC2CCN(Cc3ccccc3)C2C)cc1Cl` (centres undefined) [Nemonapride], the “uninfected host cell viability” value was determined as 86.9 ± 6.9%.

In the case of `C1CCC2(CC1)CCNCC2` [4,4-Pentamethylenepiperidine hydrochloride], the “uninfected host cell viability” value was found to be 84.79 ± 0.68%.

In the case of `O=C1CC2(CCCC2)CC(=O)N1CCNCC1COc2ccccc2O1` (centres undefined), the “uninfected host cell viability” value is 85.64 ± 0.64%.

For the compound `C=C1C(=O)O[C@@H]2/C=C(\C)CC/C=C(\C)CC[C@@H]12` [Costunolide], the “uninfected host cell viability” value stood at 114 ± 2.7%.

Consider `NC(N)=Nc1ccc(Cl)cc1` [4-Chlorophenylguanidine hydrochloride], for which the “uninfected host cell viability” value turned out to be 87.3 ± 2.5%.

Take `COc1ccc(OC)c2c(=S)c3ccccc3[nH]c12`: the “uninfected host cell viability” value was 76.9 ± 3.1%.

In the case of `Cn1cc(C2=C(c3ccc(Cl)cc3Cl)C(=O)NC2=O)c2ccccc21`, the “uninfected host cell viability” value amounted to 72.6 ± 4.2%.

Consider `O=C(/C=C/c1ccc(O)c(O)c1)O[C@H](Cc1ccc(O)c(O)c1)C(=O)O` [Rosmarinic acid], for which the “uninfected host cell viability” value is 80.3 ± 1%.

As for `COc1ccc(NC(=O)c2ccc(-c3ccc(-c4noc(C)n4)cc3C)cc2)cc1OCCN(C)C`, the “uninfected host cell viability” value turned out to be 36.9 ± 27%.

For `C[C@H](NC[C@H](O)CP(=O)(O)CC1CCCCC1)c1ccc(Cl)c(Cl)c1`, the “uninfected host cell viability” value came out at 84.83 ± 0.31%.

Regarding `Nc1[nH]nc2nnc(-c3c(-c4ccccc4)nn4ccccc34)cc12`, the “uninfected host cell viability” value is 94.685 ± 0.091%.

With `Nc1c(Br)cc(Br)cc1CN[C@H]1CC[C@H](O)CC1` [Ambroxol hydrochloride], the “uninfected host cell viability” value is 83.8 ± 1.4%.

For the compound `COc1ccc([C@@H]2CNC(=O)C2)cc1OC1CCCC1` [(R)-(-)-Rolipram], the “uninfected host cell viability” value was found to be 82.9 ± 1%.

Turning to `COC(=O)/C=C/c1cccc(N(Cc2ccc(-c3ccc(N(C)C)cc3)cc2)C(=O)C2CCCCC2)c1` [Fexaramine], the “uninfected host cell viability” value is 96 ± 2.3%.

For `CC[C@]1(O)C[C@H]2CN(CCc3c([nH]c4ccccc34)[C@@](C(=O)OC)(c3cc4c(cc3OC)N(C=O)[C@H]3[C@@](O)(C(=O)OC)[C@H](OC(C)=O)[C@]5(CC)C=CCN6CC[C@]43[C@@H]65)C2)C1` [Vincristine sulfate], the “uninfected host cell viability” value was found to be 68 ± 2.9%.

For `CC(/C=C/c1cccc(Oc2ccc(F)cc2)c1)N(O)C(N)=O` (centres undefined), the “uninfected host cell viability” value amounted to 82.8 ± 3.7%.

Turning to `O=C(O)c1ccc(C=C2SC(=S)N(c3cccc(C(F)(F)F)c3)C2=O)cc1`, the “uninfected host cell viability” value is 87.8 ± 0.91%.

`O=C(c1ccc(Nc2nccc(-c3cc4ccccc4s3)n2)cc1)N1CCC(N2CCCC2)CC1`: the “uninfected host cell viability” value was 14.9 ± 0.68%.

Turning to `CC(=O)OCCNC(=O)c1cccnc1` [N-[2-(Acetoxy)ethyl]-3-pyridinecarboxamide], the “uninfected host cell viability” value was 82.8 ± 3.4%.

On to `CCc1ccc(OCc2ccccc2C(=O)Nc2ccc3nc(C)cc(N)c3c2)cc1`, for which the “uninfected host cell viability” value was found to be 15 ± 0.61%.

Turning to `CCCCCCNC(=O)Nc1ccc(S(=O)(=O)Nc2ccc(CCNC[C@H](O)COc3ccc(O)cc3)cc2)cc1`, the “uninfected host cell viability” value is 83.4 ± 2.5%.

Regarding `Cn1cc(/C=C2\C(=O)Nc3cccnc32)c2ccccc21`, the “uninfected host cell viability” value came to 67.8 ± 1.2%.

With `Nc1ncnc2n[nH]c(Nc3ccc(F)cc3)c12`, the “uninfected host cell viability” value amounted to 80.93 ± 0.35%.

As for `COCCOC(=O)C1=C(C)NC(C)=C(C(=O)OC/C=C/c2ccccc2)C1c1cccc([N+](=O)[O-])c1` (centres undefined) [Cilnidipine], the “uninfected host cell viability” value turned out to be 85.8 ± 2.8%.

As for `N[C@@H](CC(=O)Nc1ccc(Oc2cc(F)c(F)cc2Br)cc1)C(=O)O`, the “uninfected host cell viability” value amounted to 95 ± 0.96%.

For the compound `COC(=O)C1=C(C)NC(C)=C(C(=O)NCCCN2CCC(c3ccccc3)(c3ccccc3)CC2)C1c1ccc([N+](=O)[O-])cc1` (centres undefined), the “uninfected host cell viability” value turned out to be 81.9 ± 1.8%.

As for `Oc1nc(-c2ccc(C(F)(F)F)cc2)nc2c1CSCC2`, the “uninfected host cell viability” value turned out to be 83.2 ± 2.4%.

Regarding `N[C@@H](C(=O)O)c1ccc(C(=O)O)c(C(=O)O)c1`, the “uninfected host cell viability” value came out at 89 ± 7.8%.

On to `O=C(O)C=C1CCCc2ccccc2C1O` (centres undefined), for which the “uninfected host cell viability” value came to 83.32 ± 0.084%.

As for `CC1(C)CCC(C)(C)c2cc(C3(c4ccc(C(=O)O)cc4)OCCO3)ccc21`, the “uninfected host cell viability” value came to 93.1 ± 2.3%.

Turning to `COc1ccc(NC(=O)c2ccc(-c3ccc(-c4noc(C)n4)cc3C)cc2)cc1N1CCN(C)CC1`, the “uninfected host cell viability” value worked out at 70.2 ± 7.3%.

For the compound `CCCCC[C@H](O)/C=C/[C@H]1[C@H](O)CC(=O)[C@@H]1C/C=C\CCCC(=O)O` [Prostaglandin E2], the “uninfected host cell viability” value was 95.2 ± 2.4%.

As for `CN1Cc2c(C(=O)OC(C)(C)C)ncn2-c2ccsc2C1=O`, the “uninfected host cell viability” value was determined as 97.9 ± 4.9%.

With `COc1ccc(NC(=O)c2cc(OCCCN(C)C)nn2Cc2ccccc2)cc1` [CFM 1571 hydrochloride], the “uninfected host cell viability” value came out at 81.7 ± 2%.

For the compound `CCCCc1nn(-c2ccccc2C(F)(F)F)c(=O)n1Cc1ccc(-c2ccccc2S(=O)(=O)NC(=O)c2sccc2C)cc1`, the “uninfected host cell viability” value was found to be 84.8 ± 3.6%.

As for `OC(CCCN1CCN(c2ncc(F)cn2)CC1)c1ccc(F)cc1` (centres undefined), the “uninfected host cell viability” value was 110 ± 17%.

With `CC(C)NCC(O)c1ccc2ccccc2c1` (centres undefined) [Pronethalol hydrochloride], the “uninfected host cell viability” value was 85.9 ± 2.6%.

On to `Cc1ccc(/C=C2\CNC/C(=C\c3ccc(C)cc3)C2=O)cc1`, for which the “uninfected host cell viability” value turned out to be 34.4 ± 5.5%.

Regarding `OC[C@H]1NC[C@@H](O)[C@@H](O)[C@@H]1O` [1-Deoxymannojirimycin hydrochloride], the “uninfected host cell viability” value is 86.61 ± 0.073%.

On to `O=c1ncccn1[C@@H]1O[C@H](CO)[C@@H](O)[C@H]1O` [Zebularine], for which the “uninfected host cell viability” value stood at 90.802 ± 0.032%.

Turning to `Nc1nc2c(nc(Br)n2[C@@H]2O[C@@H]3COP(=O)(O)O[C@H]3[C@H]2O)c(=O)[nH]1` [8-Bromo-cGMP, sodium salt], the “uninfected host cell viability” value turned out to be 89.8 ± 1.7%.

As for `CC(C)c1ccc2c(c1)CC[C@H]1[C@](C)(CN)CCC[C@]21C` [Lylamine hydrochloride], the “uninfected host cell viability” value amounted to 87.8 ± 1.4%.

Source of the values: the supplement of paper PMC4894684.
